Among the data in PubChem BioAssay (NCATS) are outcome, activation and Potency values, retold here.

Unmarked numbers belong to inactive results. Inconclusive results are not listed. Activity calls are given as the source filed them. Unless noted, calls follow the shape of the dose curve; as a rule, active = well fitted curve in the direction sought with a large enough effect; inconclusive = small, poorly fitted or top-dose-only effect, or another doubt; inactive = no such curve, though single readings can be large; an effect the other way counts as inactive or inconclusive.

Assay [1] addresses Thyrotropin receptor (Homo sapiens) (UniProt P16473). The experiment in a line: qHTS Assay for Antagonists of the Thyroid Stimulating Hormone Receptor (AID 488980). Also: series mostly up to about 58 µM; 0% is about no effect. The gist of the method: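 Inhibition of cAMP raised by EC80 TSH (4 nM final) was read by HTRF, with lysate cAMP competing against cAMP-d2 for cryptate antibody after 30 min at room temperature. The cells were transfected HEK293 held in phosphodiesterase inhibitor RO 20-1724 at 70 uM.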
On the technique in general: Quantitative high-throughput screening tests each substance at several concentrations.

In assay [2] the target is D(1A) dopamine receptor (Homo sapiens) (UniProt P21728). The experiment in a line: HTS Assay for Allosteric Agonists of the Human D1 Dopamine Receptor: Primary Screen for Agonists (AID 488981). Also: 0% is about no effect. In outline:
(§1)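 Tetracycline-induced HEK293 T-REx cells force-coupled to calcium signalling were incubated overnight at 30 C and dye-loaded at room temperature. Calcium flux over 180 s after compound addition flagged agonists; a further 180 s read after EC20 dopamine flagged potentiators.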

For assay [3] the target is unchanged. The assay can be described thus: HTS Assay for Allosteric Agonists of the Human D1 Dopamine Receptor: Primary Screen for Potentiators (AID 488982). Also: 0% is about no effect. In outline: as §1
For assay [4], the target named is Thyrotropin-releasing hormone receptor (Homo sapiens) (UniProt P34981). The assay can be described thus: qHTS for Small Molecule Agonists and Allosteric Enhancers of Human TRH Receptor: Validation Screen for Agonists (AID 493127;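 active = calcium activation more than 3 SD above the typical response in the agonist read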;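 also: intracellular calcium rise by fluo-8 fluorescence before TRH EC20 addition; 0% is about no effect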). As to conditions: TRH receptor agonist cell assay; at 2 µM; stronger effect = higher value. The gist of the method: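 Read-out: intracellular calcium release measured kinetically by FDSS (fluo-8, ex 480/em 530 nm), 1 reading/s after a 10-cycle baseline. TRHR cells, 2000/well, cultured 18 h at 33.5C, dye-loaded at room temp. Compound-evoked positive calcium signal flags agonists.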
Thyrotropin-releasing hormone receptor (Homo sapiens), sequence (P34981 whole entry, looked up): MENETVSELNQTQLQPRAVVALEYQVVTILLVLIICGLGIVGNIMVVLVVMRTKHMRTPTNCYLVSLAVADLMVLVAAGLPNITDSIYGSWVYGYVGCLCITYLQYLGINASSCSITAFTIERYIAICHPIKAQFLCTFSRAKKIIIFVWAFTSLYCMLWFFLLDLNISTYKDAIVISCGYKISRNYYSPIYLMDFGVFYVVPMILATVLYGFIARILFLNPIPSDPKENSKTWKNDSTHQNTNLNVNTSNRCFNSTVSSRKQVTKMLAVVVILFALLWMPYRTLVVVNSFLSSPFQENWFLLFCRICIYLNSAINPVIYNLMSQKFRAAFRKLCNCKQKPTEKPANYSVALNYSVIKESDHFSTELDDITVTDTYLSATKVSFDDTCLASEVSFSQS

Assay [5] can be described thus: qHTS for Inhibitors of Cell Surface uPA Generation: Validation Assay (AID 493164).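 Also: RAW 264.7 macrophage cells exposed to compound for 18 h; 0% is about no effect.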 The gist of the method: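 Compounds are titrated over seven points (2.45 nM–38.3 uM final) onto pre-plated RAW 264.7 cells and incubated for 18 h. Retained intracellular ATP, measured with ATP-Lite, indicates blocked lethal factor entry.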
In assay [6] the target is Galactokinase (Homo sapiens) (UniProt P51570). The assay can be described thus: qHTS Validation Assay for Inhibitors of Human Galactokinase (GALK) (AID 493189). Also: 0% is about no effect. In outline:
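Inhibition was measured as remaining ATP, detected by luciferase luminescence after a 1 h room-temperature reaction. Final conditions: 5 nM GALK, 100 uM galactose, 35 uM ATP, pH 8.0 HEPES buffer.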

The nature of assay [7]: Validation screen for small molecules that induce DNA re-replication in SW480 colon adenocarcinoma cells (AID 504364). Also: 0% is about no effect. In outline:
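Read-out: total Hoechst intensity of nuclei by fluorescence scanning imager; hits raise the fraction of nuclei with elevated DNA content. Cells received compound for 48 hr at 37 C before a 40 min stain.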

In assay [8] the target is Peptidyl-prolyl cis-trans isomerase NIMA-interacting 1 (Homo sapiens) (UniProt Q13526). The experiment in a line: qHTS Validation Assay to Find Inhibitors of Pin1 (AID 504536; active = well fitted inhibition curve with a large enough effect in the polarisation, with a control signal flat, not every such curve was filed as active; the % refers to the polarisation;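 also: 0% = full Pin1 enzyme wells and -100% = no-enzyme wells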). The gist of the method: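 Fluorescence polarization competition: compounds (titration) displace HiFluor-488-labeled Pin1-1b peptide from Pin1 (0.3 uM final) in pH 7.5 HEPES buffer with DTT, 10 min at room temperature; %Activity normalized to no-enzyme wells, curves fitted.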
Peptidyl-prolyl cis-trans isomerase NIMA-interacting 1 (Homo sapiens), sequence (Q13526 whole entry, looked up): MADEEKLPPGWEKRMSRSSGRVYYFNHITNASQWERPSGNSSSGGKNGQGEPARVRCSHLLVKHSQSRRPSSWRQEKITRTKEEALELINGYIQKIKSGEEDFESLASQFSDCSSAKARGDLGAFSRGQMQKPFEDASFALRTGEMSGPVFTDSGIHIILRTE

In assay [9] the target is Phosphoglycerate kinase, glycosomal (Trypanosoma brucei brucei) (UniProt P07378). The experiment in a line: qHTS Validation Assay to Find Inhibitors of Phosphoglycerate Kinase (AID 504547).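 Also: control wells lack PGK and mark full inhibition.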 In outline:
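In TEA buffer (100mM, pH 7.6) containing 5mM MgCl2 and 0.01% Tween-20, the GAPDH-coupled PGK reaction proceeded for 60 minutes at room temperature before a single luminescence reading using Kinase-Glo Plus.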

Assay [10] addresses Voltage-gated inwardly rectifying potassium channel KCNH2 (Homo sapiens) (UniProt Q12809). The assay can be described thus: qHTS Assay for Small Molecule Inhibitors of the Human hERG Channel Activity (AID 588834).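 Also: top concentration of the series differs between compounds; % is scaled to controls: 0 for no effect and ±100 for the full control effect; lower thallium flux fluorescence means stronger hERG block; nearly all actives have a fitted effect of over 50% in size.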 In outline: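 hERG block measured as reduced thallium-dye (FluxOR) fluorescence after stimulation buffer addition, read over 2 min. Cells were hERG-BacMam-transduced U2OS exposed to compound ~10 min […]; concentration-response fitted with Hill equation for AC50.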

Assay [11] concerns the target Glutaminase kidney isoform, mitochondrial (Homo sapiens) (UniProt O94925). The experiment in a line: qHTS for Inhibitors of Glutaminase (GLS): LOPAC Validation (AID 624146). Also: potency is read from the fitted curve at half-maximal effect; nearly all actives have a fitted effect of over 60% in size. The gist of the method:
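Read-out is an Amplex red fluorescence increase coupled through glutamate oxidase and HRP, measured before and after 30 min room-temperature incubation. hKGA is in 45 mM KH2PO4 (pH 8.2) with 0.02% Tween-20; glutamine added as 1mM solution.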

The nature of assay [12]: qHTS of Trypanosoma Brucei Inhibitors: LOPAC Validation (AID 624147). Also: 0% is about no effect. In outline: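 Luminescent Kinase-Glo Plus end-point after 45 min room-temperature reaction of T. brucei pyruvate kinase started with 130 uM ADP (final). Buffer TEA 50 mM pH 7.2 with KCl, MgCl2, BSA, Tween-20; titration-based qHTS with fitted concentration-effect curves.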
Assay [13] has as its target Glucagon-like peptide 1 receptor (Homo sapiens) (UniProt P43220). The experiment in a line: qHTS of GLP-1 Receptor Agonists: LOPAC Validation (AID 624148).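 Also: 0% is about no effect; higher luminescence signal means agonism.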 In outline: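 HEK293 cells stably co-expressing a cAMP-responsive luciferase reporter and a hypersensitive GLP-1R were plated 12 h at 37 °C and exposed to compounds for 4-6 hr at 37 °C, 5% CO2. Luminescence was read 12 min after adding detection reagent.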

Assay [14] can be described thus: qHTS of Nrf2 Activators: LOPAC Validation (AID 624149). Also: 0% is about no effect. The gist of the method:
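AREc32_Fluc cells, 1000/well, OPTI-MEM + 5% FBS, o/n 37 deg C 5% CO2; compound pin-transfer, 24 hr 37 deg C; Steady-Glo 30 min RT, luminescence read.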

A short description of assay [15]: HTS Assay for Allosteric Antagonists of the Human D2 Dopamine Receptor: Hit Validation in HTRF (AID 624455). Also: % is scaled to controls: 0 for no effect and ±100 for the full control effect. In outline:
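HTRF read-out; cells stably expressing D1 receptor; hits scored for inhibition of D1-mediated response. Primary screen: calcium flux, force-coupled inducible Hek293 Trex D2 line, antagonism vs EC80 dopamine.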
A general note: In TR-FRET formats the signal depends on donor and acceptor labels being close together.

Assay [16] addresses Tyrosine-protein kinase Yes (Homo sapiens) (UniProt P07947). The assay can be described thus: qHTS for small molecule inhibitors of Yes1 kinase: Primary Screen (AID 686947). Also: potency is read from the fitted curve at half-maximal effect; nearly all actives have a fitted effect of over 60% in size. The gist of the method: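 In this qHTS format, inhibition is expressed relative to DMSO controls with enzyme (maximum) and without enzyme (minimum). The 60 min room-temperature reaction uses 0.1 mM ATP, with ADP detected by luminescence.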

Assay [17] in a line: qHTS for small molecule inhibitors of Yes1 kinase: Counter Assay (AID 686950).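 Also: no kinase present so only ADP-Glo detection of a fixed ADP amount is tested; luminescence from ADP-Glo reporting ADP in a fixed ATP and ADP mixture; series mostly up to about 77 µM; 0% = DMSO wells with ATP plus ADP and -100% = ATP-only wells without ADP.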 In outline:
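Measuring interference with ADP-Glo, the assay ran 60 min at room temperature on an ATP/ADP mix lacking enzyme. Values were normalized to ATP-plus-ADP (maximum) and ATP-only (minimum) DMSO controls.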

Assay [18] has as its target Arylsulfatase A (Homo sapiens) (UniProt P15289). The experiment in a line: qHTS screen for enhancers of Arylsulfatase A (ASA1): LOPAC Validation Assay (AID 720538). Also: potency is read from the fitted curve at half-maximal effect. In outline:
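Enhancer assay in patient-derived MLD fibroblasts carrying ASA-I179S: 48 h compound exposure at 37 C, then 14 h room-temperature pNCS turnover (0.5 mM final) in lysis buffer. Read by fluorescence at 525/598 nm after NaOH stop.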

The nature of assay [19]: qHTS for Activators of Parkin Expression: LOPAC Validation Assay (FLuc Reporter) (AID 720573; also: potency is read from the fitted curve at half-maximal effect). In outline:
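FLuc signal from Parkin-promoter coincidence reporter neuronal cells, normalized to DMSO and positive control (100%). Cells (1,500/well) pre-incubated 24 h, then exposed to LOPAC compounds in 7-point dose response for 24 h at 37 C, 5% CO2.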

D(1A) dopamine receptor (Homo sapiens), sequence (P21728 whole entry, looked up): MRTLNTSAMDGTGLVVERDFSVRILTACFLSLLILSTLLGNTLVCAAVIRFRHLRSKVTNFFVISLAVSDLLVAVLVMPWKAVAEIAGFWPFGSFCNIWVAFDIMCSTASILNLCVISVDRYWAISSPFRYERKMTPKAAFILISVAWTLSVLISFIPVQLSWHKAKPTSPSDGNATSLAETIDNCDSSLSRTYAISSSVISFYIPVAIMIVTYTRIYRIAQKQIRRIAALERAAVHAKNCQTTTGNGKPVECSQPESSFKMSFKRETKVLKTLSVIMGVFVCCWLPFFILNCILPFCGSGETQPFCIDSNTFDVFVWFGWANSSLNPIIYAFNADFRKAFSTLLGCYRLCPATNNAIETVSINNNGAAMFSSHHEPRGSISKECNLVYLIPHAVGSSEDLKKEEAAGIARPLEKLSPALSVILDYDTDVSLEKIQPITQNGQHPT
Phosphoglycerate kinase, glycosomal (Trypanosoma brucei brucei), sequence (P07378 whole entry, looked up): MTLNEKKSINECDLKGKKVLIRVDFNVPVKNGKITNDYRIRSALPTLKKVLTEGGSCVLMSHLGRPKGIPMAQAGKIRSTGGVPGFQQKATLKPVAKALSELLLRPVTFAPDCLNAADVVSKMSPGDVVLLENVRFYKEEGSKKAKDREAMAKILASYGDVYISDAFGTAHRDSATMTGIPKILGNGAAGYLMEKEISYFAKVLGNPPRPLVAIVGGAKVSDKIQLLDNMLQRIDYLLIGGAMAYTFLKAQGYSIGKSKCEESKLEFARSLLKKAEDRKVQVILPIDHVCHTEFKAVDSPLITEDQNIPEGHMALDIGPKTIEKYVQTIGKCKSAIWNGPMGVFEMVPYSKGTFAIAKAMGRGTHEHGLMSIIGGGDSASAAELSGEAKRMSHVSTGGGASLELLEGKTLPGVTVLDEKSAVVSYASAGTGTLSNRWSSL
Arylsulfatase A (Homo sapiens), sequence (P15289 whole entry, looked up): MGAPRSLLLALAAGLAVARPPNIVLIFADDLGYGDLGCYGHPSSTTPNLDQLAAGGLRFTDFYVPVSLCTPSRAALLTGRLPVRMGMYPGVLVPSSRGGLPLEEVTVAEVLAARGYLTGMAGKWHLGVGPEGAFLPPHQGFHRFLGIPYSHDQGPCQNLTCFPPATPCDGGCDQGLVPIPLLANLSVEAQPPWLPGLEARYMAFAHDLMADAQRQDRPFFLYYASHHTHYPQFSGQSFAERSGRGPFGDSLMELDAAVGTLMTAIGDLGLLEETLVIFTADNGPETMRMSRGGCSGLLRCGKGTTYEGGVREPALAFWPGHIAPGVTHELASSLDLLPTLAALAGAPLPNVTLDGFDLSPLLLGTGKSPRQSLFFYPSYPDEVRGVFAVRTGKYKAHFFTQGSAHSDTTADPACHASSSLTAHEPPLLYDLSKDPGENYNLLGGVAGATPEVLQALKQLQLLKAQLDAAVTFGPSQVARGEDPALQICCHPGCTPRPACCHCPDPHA
Voltage-gated inwardly rectifying potassium channel KCNH2 (Homo sapiens), sequence (Q12809 whole entry, looked up): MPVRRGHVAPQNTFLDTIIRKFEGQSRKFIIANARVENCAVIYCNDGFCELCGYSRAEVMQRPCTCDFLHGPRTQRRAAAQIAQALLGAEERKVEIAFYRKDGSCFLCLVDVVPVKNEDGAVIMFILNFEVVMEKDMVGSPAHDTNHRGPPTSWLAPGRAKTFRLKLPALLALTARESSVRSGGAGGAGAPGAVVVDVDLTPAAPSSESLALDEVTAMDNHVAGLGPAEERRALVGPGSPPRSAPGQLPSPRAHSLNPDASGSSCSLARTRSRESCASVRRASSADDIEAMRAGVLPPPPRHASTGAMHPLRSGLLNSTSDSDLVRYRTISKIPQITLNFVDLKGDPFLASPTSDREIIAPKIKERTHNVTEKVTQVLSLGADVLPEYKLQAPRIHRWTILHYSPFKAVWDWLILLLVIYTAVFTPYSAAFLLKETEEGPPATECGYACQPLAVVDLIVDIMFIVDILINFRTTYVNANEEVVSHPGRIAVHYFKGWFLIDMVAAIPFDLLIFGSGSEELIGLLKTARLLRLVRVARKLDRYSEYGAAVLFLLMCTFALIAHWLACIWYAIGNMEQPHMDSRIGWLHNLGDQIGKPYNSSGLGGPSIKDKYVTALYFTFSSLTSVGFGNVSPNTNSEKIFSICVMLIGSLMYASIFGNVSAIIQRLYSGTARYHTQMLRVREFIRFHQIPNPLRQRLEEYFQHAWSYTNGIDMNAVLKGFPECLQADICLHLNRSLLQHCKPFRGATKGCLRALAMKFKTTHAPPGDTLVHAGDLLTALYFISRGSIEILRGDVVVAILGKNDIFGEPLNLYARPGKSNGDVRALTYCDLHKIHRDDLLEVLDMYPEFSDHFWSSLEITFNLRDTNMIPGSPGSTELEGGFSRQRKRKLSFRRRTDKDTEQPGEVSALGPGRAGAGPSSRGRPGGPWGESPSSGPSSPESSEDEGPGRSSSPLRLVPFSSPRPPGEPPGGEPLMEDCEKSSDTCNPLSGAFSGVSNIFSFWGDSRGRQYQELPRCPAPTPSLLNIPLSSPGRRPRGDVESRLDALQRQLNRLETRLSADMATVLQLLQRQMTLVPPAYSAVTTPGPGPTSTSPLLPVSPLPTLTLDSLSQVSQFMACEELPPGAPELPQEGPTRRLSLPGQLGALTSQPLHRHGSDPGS
Thyrotropin receptor (Homo sapiens), sequence (P16473 whole entry, looked up): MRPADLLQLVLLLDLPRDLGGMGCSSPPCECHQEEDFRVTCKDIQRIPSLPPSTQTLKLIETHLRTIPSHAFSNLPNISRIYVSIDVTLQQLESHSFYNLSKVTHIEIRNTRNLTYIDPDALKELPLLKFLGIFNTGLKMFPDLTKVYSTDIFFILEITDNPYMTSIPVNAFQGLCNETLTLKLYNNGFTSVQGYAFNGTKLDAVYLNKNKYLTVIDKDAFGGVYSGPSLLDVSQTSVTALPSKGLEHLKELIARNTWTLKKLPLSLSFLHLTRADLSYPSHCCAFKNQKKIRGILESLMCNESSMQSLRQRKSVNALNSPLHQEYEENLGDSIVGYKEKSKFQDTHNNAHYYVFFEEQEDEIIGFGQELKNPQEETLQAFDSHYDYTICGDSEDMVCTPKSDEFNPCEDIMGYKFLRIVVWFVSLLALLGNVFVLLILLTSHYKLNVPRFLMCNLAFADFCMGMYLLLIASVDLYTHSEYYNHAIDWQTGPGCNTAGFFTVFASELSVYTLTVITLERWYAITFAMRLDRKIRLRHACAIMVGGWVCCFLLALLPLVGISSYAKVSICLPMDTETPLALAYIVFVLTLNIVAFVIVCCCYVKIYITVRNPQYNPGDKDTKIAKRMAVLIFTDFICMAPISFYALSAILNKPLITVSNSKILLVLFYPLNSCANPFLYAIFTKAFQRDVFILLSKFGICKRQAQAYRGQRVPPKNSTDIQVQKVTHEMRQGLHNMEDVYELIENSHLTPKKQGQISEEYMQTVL
Tyrosine-protein kinase Yes (Homo sapiens), sequence (P07947 whole entry, looked up): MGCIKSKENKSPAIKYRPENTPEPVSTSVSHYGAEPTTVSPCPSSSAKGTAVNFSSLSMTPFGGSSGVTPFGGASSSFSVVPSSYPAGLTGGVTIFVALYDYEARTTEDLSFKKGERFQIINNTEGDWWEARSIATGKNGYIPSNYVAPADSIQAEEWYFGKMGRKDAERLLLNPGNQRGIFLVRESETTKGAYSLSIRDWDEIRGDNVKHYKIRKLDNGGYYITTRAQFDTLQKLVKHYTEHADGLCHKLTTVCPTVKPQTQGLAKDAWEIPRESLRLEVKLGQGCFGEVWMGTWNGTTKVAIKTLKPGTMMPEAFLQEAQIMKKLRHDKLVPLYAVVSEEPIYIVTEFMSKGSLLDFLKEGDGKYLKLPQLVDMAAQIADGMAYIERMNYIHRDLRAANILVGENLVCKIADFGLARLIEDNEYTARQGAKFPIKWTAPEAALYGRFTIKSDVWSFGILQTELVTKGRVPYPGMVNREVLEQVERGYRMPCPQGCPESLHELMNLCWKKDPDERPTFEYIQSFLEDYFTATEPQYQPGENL
Glucagon-like peptide 1 receptor (Homo sapiens), sequence (P43220 whole entry, looked up): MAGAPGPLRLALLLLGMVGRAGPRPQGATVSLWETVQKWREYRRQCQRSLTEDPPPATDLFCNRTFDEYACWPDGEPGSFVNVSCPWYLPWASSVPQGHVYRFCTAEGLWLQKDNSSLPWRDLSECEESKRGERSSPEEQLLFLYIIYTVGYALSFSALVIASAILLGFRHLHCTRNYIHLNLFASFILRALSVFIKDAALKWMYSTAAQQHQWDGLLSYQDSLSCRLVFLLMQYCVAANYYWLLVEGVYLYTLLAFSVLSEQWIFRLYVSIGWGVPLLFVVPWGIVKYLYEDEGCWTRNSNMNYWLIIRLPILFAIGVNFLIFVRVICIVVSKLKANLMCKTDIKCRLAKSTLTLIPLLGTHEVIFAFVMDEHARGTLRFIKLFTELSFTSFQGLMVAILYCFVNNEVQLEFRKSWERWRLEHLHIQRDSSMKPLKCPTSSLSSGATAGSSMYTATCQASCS

As for `O=Nc1c(-c2c(O)[nH]c3ccccc23)[nH]c2ccccc12`, the result in assay [1], in assay [2], in assay [3], in assay [5], in [6] and in [7] was inactive. The call in assay [12], in assay [13], in assay [14], in assay [15] and in assay [17] was inactive. The activation in assay [4] is -6%. Further, the Potency entry in assay [8], in assay [9] and in assay [10] was “inactive” in each case. For the same compound, the Potency in [11] is 11.2 µM (active); in [16], 0.772 µM (active); in [18], 10.7 µM (active); in [19], 10.3 µM (active).
